Rows were chosen to be rich in hits. Some 2% of all compounds tested hit in one or more screens of this group.
Fh CTSL1 inh: Fasciola hepatica cathepsin L1 inhibitors, primary screen, counter-screen for PFM18AAP inhibitor project, biochemical, QFRET, fluorogenic peptide substrate. recombinant F. hepatica cathepsin L1, Z-Leu-Arg-MCA fluorescence. inhibition, % at 5.96 µM. hit rate 0.49% among 300,000. AID 1906, 2009;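 active = inhibition above the mean of all tested compounds plus 3 SD, set per screening campaign, cut at about 17% in these data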
HGIII-sPLA2 inh: human group III sPLA2 inhibitors, primary screen, biochemical, QFRET, BODIPY PC-A2 liposome substrate | Group 3 secretory phospholipase A2 (Homo sapiens), Q9NZ20 | QFRET BODIPY PC-A2 liposome hydrolysis, fluorescence | inhibition, % at 12.2 µM | hit rate 0.56% among 370,000 | AID 743126, 2013;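 active = inhibition above mean plus 3 SD of compounds lying within the high and low control bounds, cut at about 19% in these data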
A3G deaminase: APOBEC3G DNA deaminase inhibitors, primary screen, biochemical, fluorescence, single-stranded DNA substrate, uHTS; DNA dC->dU-editing enzyme APOBEC-3G (Homo sapiens), Q9HC16; recombinant A3G, ssDNA deamination FAM/TAMRA fluorescence; inhibition, % at 20 µM; hit rate 0.28% among 330,000; AID 493012, 2011;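 active = inhibition of at least 40% at 20 µM, with no more than 30% in the related APOBEC3A deaminase screen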
Target sequence (Q9HC16 whole entry, looked up): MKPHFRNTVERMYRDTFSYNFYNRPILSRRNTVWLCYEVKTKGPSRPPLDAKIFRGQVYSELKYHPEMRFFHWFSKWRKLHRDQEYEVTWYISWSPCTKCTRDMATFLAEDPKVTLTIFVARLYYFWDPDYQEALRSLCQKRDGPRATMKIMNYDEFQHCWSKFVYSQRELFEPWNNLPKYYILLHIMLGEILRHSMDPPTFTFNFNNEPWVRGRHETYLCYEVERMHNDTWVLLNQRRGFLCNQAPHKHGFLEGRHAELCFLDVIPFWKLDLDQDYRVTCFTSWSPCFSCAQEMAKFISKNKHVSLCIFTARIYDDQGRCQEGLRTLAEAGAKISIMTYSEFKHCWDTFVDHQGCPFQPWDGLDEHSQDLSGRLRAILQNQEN
A3A deaminase: APOBEC3A ssDNA deaminase inhibitors, primary screen, selectivity assay for APOBEC3G inhibitor project, biochemical, FAM/TAMRA oligo cleavage fluorescence | DNA dC->dU-editing enzyme APOBEC-3A (Homo sapiens), P31941 | recombinant A3A, FAM/TAMRA ssDNA deamination fluorescence | inhibition, % at 20 µM | hit rate 0.41% among 330,000;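 active = at least 40% inhibition at 20 µM here, with at most 30% in a related deaminase screen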
NALP1 inh: NALP1 inflammasome inhibitors in reconstituted yeast, colorimetric, S. cerevisiae, triplicate retest | inhibition, % at 10 µM | S. cerevisiae NALP1/ASC/caspase-1 growth, X-gal OD620, 72 h | hit rate 0.61% among 280,000; in the data active = inhibition mostly above about 24%, no sharp cut-off; inactive = mostly below about 32%
APOBEC3G confirm: APOBEC3G deaminase inhibitor retest, confirmation, biochemical, fluorescence, single-stranded DNA substrate, single concentration | shares compounds with A3G deaminase | recombinant A3G ssDNA deaminase, UDG/FAM-TAMRA fluorescence | inhibition, % at 20 µM | hit rate 72% among 890 | AID 493152, 2011;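 active = inhibition reaching a set limit in any replicate at 20 µM, the limit being 80% of the first screen's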
UDG A3G counter: E. coli UDG inhibitors, confirmation, counter-screen for APOBEC3G inhibitor project, biochemical, single concentration, fluorescence, FAM/TAMRA oligo. shares compounds with A3G deaminase. UDG counterscreen. inhibition, % at 20 µM. 710 tested, under 10 active;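 active = compounds giving 40% or more inhibition at 20 µM in any one of the three replicates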;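 also: inhibitors lower the FAM signal released by uracil excision and alkaline cleavage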
Target sequence (P12295 whole entry, looked up): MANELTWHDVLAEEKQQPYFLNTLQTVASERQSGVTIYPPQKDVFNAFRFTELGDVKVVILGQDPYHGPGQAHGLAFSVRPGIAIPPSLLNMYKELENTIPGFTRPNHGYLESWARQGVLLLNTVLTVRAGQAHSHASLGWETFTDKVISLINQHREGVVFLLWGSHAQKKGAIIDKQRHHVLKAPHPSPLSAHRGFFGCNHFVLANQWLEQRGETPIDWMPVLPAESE
Numbers stand for hits.

What do the screens show for `CCn1c(CSCc2ccccc2)n[nH]c1=S`?
Fh CTSL1 inh: inactive; HGIII-sPLA2 inh: inactive; A3G deaminase: 41; A3A deaminase: inactive; NALP1 inh: inactive; APOBEC3G confirm: 85; UDG A3G counter: inactive

What do the screens show for `O=C(Cc1ccc(Cl)cc1Cl)Nc1cccc(S(=O)(=O)Nc2ccccc2F)c1`?
Fh CTSL1 inh: inactive; HGIII-sPLA2 inh: inactive; A3G deaminase: 56; A3A deaminase: inactive; NALP1 inh: inactive; APOBEC3G confirm: 74; UDG A3G counter: inactive

How did Clc1ccccc1-c1nnc2sc(CCc3ccccc3)nn12 do in these assays?
Fh CTSL1 inh: inactive; HGIII-sPLA2 inh: inactive; A3G deaminase: 63; A3A deaminase: inactive; NALP1 inh: inactive; APOBEC3G confirm: 51; UDG A3G counter: inactive

What do the screens show for `O=C(NC(Cc1ccc(F)cc1)C(=O)O)c1ccccc1` (centres undefined)?
Fh CTSL1 inh: inactive; HGIII-sPLA2 inh: inactive; A3G deaminase: inactive; A3A deaminase: inactive; NALP1 inh: inactive

What do the screens show for `CCC[C@H]1[C@@H](OC(=O)Oc2ccc([N+](=O)[O-])cc2)CC[C@@]23CCCN2C(=O)CCC[C@@H]13`?
HGIII-sPLA2 inh: inactive

How did O=C(/C=C/c1ccccc1)Nc1cccc(S(=O)(=O)Nc2ccccc2F)c1 do in these assays?
Fh CTSL1 inh: inactive; HGIII-sPLA2 inh: inactive; A3G deaminase: 71; A3A deaminase: inactive; NALP1 inh: inactive; APOBEC3G confirm: 60; UDG A3G counter: inactive

Results for CCOC(=O)CC[C@@H]1CC[C@]2(CCCN(C(=O)c3ccco3)C2)O1 ?
HGIII-sPLA2 inh: inactive

How did CC(=O)c1sc2nsc(SCCN3CCOCC3)c2c1N do in these assays?
Fh CTSL1 inh: inactive; HGIII-sPLA2 inh: inactive; A3G deaminase: 62; A3A deaminase: inactive; NALP1 inh: inactive; APOBEC3G confirm: 59; UDG A3G counter: inactive

What do the screens show for `CC(C)Cn1c(-c2ccccc2F)n[nH]c1=S`?
Fh CTSL1 inh: inactive; HGIII-sPLA2 inh: inactive; A3G deaminase: 41; A3A deaminase: inactive; NALP1 inh: inactive; APOBEC3G confirm: 82; UDG A3G counter: inactive

What do the screens show for `O=S(=O)(c1cccc(-c2n[nH]c(=S)n2Cc2ccccc2)c1)N1CCOCC1`?
Fh CTSL1 inh: inactive; HGIII-sPLA2 inh: inactive; A3G deaminase: 46; A3A deaminase: inactive; NALP1 inh: inactive; APOBEC3G confirm: 72; UDG A3G counter: inactive

What do the screens show for `O=C(Nc1cccc(S(=O)(=O)Nc2ccccc2F)c1)c1ccc2ccccc2n1`?
Fh CTSL1 inh: inactive; HGIII-sPLA2 inh: inactive; A3G deaminase: 56; A3A deaminase: inactive; NALP1 inh: inactive; APOBEC3G confirm: 61; UDG A3G counter: inactive

What do the screens show for `CC1(C)Cc2ccccc2-c2n[nH]c(=S)n21`?
Fh CTSL1 inh: inactive; HGIII-sPLA2 inh: inactive; A3G deaminase: 56; A3A deaminase: inactive; NALP1 inh: inactive; APOBEC3G confirm: 90; UDG A3G counter: inactive

Results for COc1ccc(OC)c(S(=O)(=O)Nc2cccc3c(O)cccc23)c1 ?
Fh CTSL1 inh: inactive; HGIII-sPLA2 inh: inactive; A3G deaminase: inactive; A3A deaminase: inactive

How did COCCCNC(=O)C[C@H]1C[C@@]2(C(=O)OC)C(=C[C@H](C(C)(C)C)O[C@@H]2C)N(Cc2cccc3ccccc23)C1=O do in these assays?
HGIII-sPLA2 inh: inactive

How did c1ccc(CCc2nn3c(Cn4cnc5ccccc54)nnc3s2)cc1 do in these assays?
Fh CTSL1 inh: inactive; HGIII-sPLA2 inh: inactive; A3G deaminase: 49; A3A deaminase: inactive; NALP1 inh: inactive; APOBEC3G confirm: 21; UDG A3G counter: inactive

How did COC(=O)[C@]1(CNS(=O)(=O)C2CC2)CC(=O)N(C)[C@@H]1c1ccccc1 do in these assays?
HGIII-sPLA2 inh: inactive

Results for O=C(NC(Cc1ccccc1)C(=O)O)/C(=C/c1ccccc1)NC(=O)c1ccccc1 (centres undefined) ?
Fh CTSL1 inh: inactive; HGIII-sPLA2 inh: inactive; A3G deaminase: inactive; A3A deaminase: inactive; NALP1 inh: inactive

What do the screens show for `Nc1nnc(SC2CC(=O)N(c3ccccc3)C2=O)s1` (centres undefined)?
Fh CTSL1 inh: inactive; HGIII-sPLA2 inh: inactive; A3G deaminase: 42; A3A deaminase: inactive; NALP1 inh: 37; APOBEC3G confirm: inactive

What do the screens show for `CCCCOC(=O)CSc1nnc(-c2ccc(Cl)cc2Cl)o1`?
Fh CTSL1 inh: inactive; HGIII-sPLA2 inh: inactive; A3G deaminase: inactive; A3A deaminase: inactive; NALP1 inh: inactive

What do the screens show for `CC(C)C(C(=O)Nc1nccs1)c1ccccc1` (centres undefined)?
Fh CTSL1 inh: inactive; HGIII-sPLA2 inh: inactive; A3G deaminase: 48; A3A deaminase: inactive; NALP1 inh: inactive; APOBEC3G confirm: inactive

What do the screens show for `O=C(NCc1ccccc1)[C@H]1CCCN1C(=O)[C@H]1CCCN1C(=O)c1ccc(F)c(C(F)(F)F)c1`?
HGIII-sPLA2 inh: inactive

How did COCCCNC(=O)c1ccc2c(c1)NC(=O)C(C)(C)O2 do in these assays?
HGIII-sPLA2 inh: inactive

How did CSCCC(NC(=O)c1ccccc1Cl)C(=O)NNC(=O)c1ccccc1O (centres undefined) do in these assays?
Fh CTSL1 inh: inactive; HGIII-sPLA2 inh: inactive; A3G deaminase: inactive; A3A deaminase: inactive

What do the screens show for `CCn1c(CSc2nc3ccccc3[nH]2)n[nH]c1=S`?
Fh CTSL1 inh: inactive; A3G deaminase: 46; A3A deaminase: inactive; NALP1 inh: inactive; APOBEC3G confirm: 55; UDG A3G counter: inactive

Results for COCC(=O)Oc1c(S(=O)(=O)c2ccccc2)c(C)nn1C(C)(C)C ?
Fh CTSL1 inh: inactive; HGIII-sPLA2 inh: inactive; A3G deaminase: 93; A3A deaminase: inactive; NALP1 inh: inactive; APOBEC3G confirm: inactive

Results for CN(C)C(C)(C)C#CCCCCC#CC(C)(C)N(C)C ?
Fh CTSL1 inh: inactive; HGIII-sPLA2 inh: inactive; A3G deaminase: inactive; A3A deaminase: inactive; NALP1 inh: inactive

What do the screens show for `CCOc1ccc(NC(=O)CN(C)CC(=O)Nc2cc(Cl)ccc2C#N)cc1OCC`?
Fh CTSL1 inh: inactive; HGIII-sPLA2 inh: inactive; A3G deaminase: 91; A3A deaminase: inactive; NALP1 inh: inactive; APOBEC3G confirm: inactive

Source: PubChem
